These results are taken from PMC4336329 (PLoS ONE, 2015).

Structures are written as SMILES. About 14,000 (4.5%) of roughly 310,000 compounds showed an effect of 50% or more. Effects have a minus sign here. The entries come from a sample that favours strong results as a whole.
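Note: peak tail current of the secondary pulse compared with the same well before compound.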

human ether-à-go-go-related gene (hERG) potassium channel, sequence (Q12809 whole entry, looked up): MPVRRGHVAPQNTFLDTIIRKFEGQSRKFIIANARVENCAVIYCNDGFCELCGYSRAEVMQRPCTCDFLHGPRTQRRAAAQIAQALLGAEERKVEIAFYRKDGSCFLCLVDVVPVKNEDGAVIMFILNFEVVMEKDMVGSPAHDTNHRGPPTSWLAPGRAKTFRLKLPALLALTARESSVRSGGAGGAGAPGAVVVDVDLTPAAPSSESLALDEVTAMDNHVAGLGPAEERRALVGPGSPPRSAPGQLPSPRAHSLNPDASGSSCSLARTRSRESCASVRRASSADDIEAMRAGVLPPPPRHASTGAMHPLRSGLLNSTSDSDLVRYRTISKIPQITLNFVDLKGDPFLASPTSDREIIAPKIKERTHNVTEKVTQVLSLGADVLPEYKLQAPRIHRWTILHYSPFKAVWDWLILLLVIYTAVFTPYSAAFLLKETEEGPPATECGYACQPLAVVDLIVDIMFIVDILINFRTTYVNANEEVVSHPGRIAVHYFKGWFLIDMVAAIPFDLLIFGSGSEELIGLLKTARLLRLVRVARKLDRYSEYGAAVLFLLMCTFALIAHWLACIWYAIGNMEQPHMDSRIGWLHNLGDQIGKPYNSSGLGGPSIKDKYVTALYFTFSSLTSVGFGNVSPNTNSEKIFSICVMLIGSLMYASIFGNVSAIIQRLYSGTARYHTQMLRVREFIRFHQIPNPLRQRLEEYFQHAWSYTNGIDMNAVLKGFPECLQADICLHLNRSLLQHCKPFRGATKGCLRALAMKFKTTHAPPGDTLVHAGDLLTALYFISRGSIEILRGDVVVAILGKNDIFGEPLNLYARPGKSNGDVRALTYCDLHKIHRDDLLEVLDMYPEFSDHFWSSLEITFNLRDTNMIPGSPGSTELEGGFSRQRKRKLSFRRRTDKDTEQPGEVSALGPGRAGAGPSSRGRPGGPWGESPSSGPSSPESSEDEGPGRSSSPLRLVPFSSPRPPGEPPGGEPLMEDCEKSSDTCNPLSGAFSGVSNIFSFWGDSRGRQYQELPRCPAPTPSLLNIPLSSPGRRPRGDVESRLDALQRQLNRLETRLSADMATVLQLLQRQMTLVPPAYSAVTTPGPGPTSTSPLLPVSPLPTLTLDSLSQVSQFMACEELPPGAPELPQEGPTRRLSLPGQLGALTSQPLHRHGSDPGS

The assay has as its target human ether-à-go-go-related gene (hERG) potassium channel (human, UniProt Q12809). The assay is described as follows: primary screen, population patch clamp on CHO cells stably expressing hERG; higher = less effect of the substance.
Take `COc1cc(/C=C/c2ccc3cccc(OC)c3n2)c(O)c([N+](=O)[O-])c1`: the “hERG current change (%, negative = inhibition) at 10uM” value is 9.97%. The result for `CCc1ccc(CNC(=O)c2cc3c(C)nc4ccccc4c3o2)cc1` reads -11.5%; that for `Cc1ccccc1Nc1nc(N)nc(CSc2ccc(F)cc2)n1`, -50.4%; that for `O=C(NC1CCCC1)C(c1cccnc1)N(C(=O)c1csnn1)C1CCCC1` (stereo not drawn), 13%.

Consider `COC(=O)C(C)Sc1nc2c(c(=O)[nH]c(=O)n2C)n1CCC(C)C` (stereo not drawn), for which the “hERG current change (%, negative = inhibition) at 10uM” value is -24.6%.

For `Cc1c(NC(=O)CSc2nnnn2-c2ccc(O)cc2)c(=O)n(-c2ccccc2)n1C`, the “hERG current change (%, negative = inhibition) at 10uM” value turned out to be -7.29%. The result for `O=C(NCC1CCCCC1)C1(CC2CC(c3ccc(Cl)cc3)=NO2)CCNCC1` (stereo not drawn) reads -71.6%.

As for `O=C(CN(Cc1ccco1)C(=O)CNS(=O)(=O)c1ccc(F)cc1)NCc1ccco1`, the “hERG current change (%, negative = inhibition) at 10uM” value is given as -8.87%. The result for `CC(C)C(=O)N1N=C(c2ccc(NS(C)(=O)=O)cc2)CC1c1cccs1` (stereo not drawn) reads -68.7%; that for `Cc1ccc(-c2cc(C(=O)NCc3ccccn3)no2)cc1`, 0.477%; that for `O=C(c1cc(-c2ccccc2Cl)on1)N1CCN(C(=O)c2ccco2)CC1`, -44.2%. The result for `CCN(CC)Cc1cc2ccccc2c2c1COC2` reads -44.1%.

For `Cc1ccc(OS(=O)(=O)c2ccccc2)c(/C=N/N=C2\NC(=O)C(C)S2)c1` (stereo not drawn), the “hERG current change (%, negative = inhibition) at 10uM” value amounted to -0.524%. As to `O=C(N/C(=C\c1ccco1)C(=O)N1CCC(O)CC1)c1ccccc1`, the “hERG current change (%, negative = inhibition) at 10uM” value is 27.7%. With `COc1ccc2c(c1)NC(c1ccc(N(C)C)cc1)c1cccn1-2` (stereo not drawn) the figure was 12.5%. With `Cc1ccc(C(=O)N2N=C(c3ccc(NS(C)(=O)=O)cc3)CC2c2cccs2)cc1` (stereo not drawn) the figure was -23.1%; with `CCc1ccc(CNCCc2c[nH]c3ccccc23)cc1.O=C(O)C(=O)O`, -40.9%; with `O=C(NCc1ccccc1Cl)c1ccc2c(=O)n(CC3CCCO3)c(=S)[nH]c2c1` (stereo not drawn), 10.1%. The result for `CCn1c(=N)n(CC(O)c2cccs2)c2ccccc21.Cl` (stereo not drawn) reads -60.4%; that for `O=C(Nc1ccc(S(=O)(=O)N2CCOCC2)cc1)c1ccc(Br)o1`, -64.8%.

`CC1(C)CC(=O)C2=C(C1)N(Cc1ccc(F)cc1)C(=O)C2(NC(=O)c1cccnc1)C(F)(F)F` (stereo not drawn): the “hERG current change (%, negative = inhibition) at 10uM” value turned out to be -5.55%.

In the case of `CCCC(=O)Nc1cc(C(=O)O)ccc1S(=O)(=O)c1ccc(C)cc1`, the “hERG current change (%, negative = inhibition) at 10uM” value is on record as 11.6%. Turning to `CCOC(=O)Cc1csc(NC(=O)COc2ccccc2OCC)n1`, the “hERG current change (%, negative = inhibition) at 10uM” value was determined as -24.2%. Consider `COc1cc(C(=O)NC2CCCCC2)ccc1OC1CCN(C(C)=O)CC1`, for which the “hERG current change (%, negative = inhibition) at 10uM” value is listed as 7.63%. The result for `CC(=O)NC1C(Oc2ccccc2C)OC2COC(c3ccco3)OC2C1O` (stereo not drawn) reads 3.59%; that for `CC(=O)c1cccc(CN(C)CC2CCCN(CCc3ccccc3C)C2)c1` (stereo not drawn), -28.8%; that for `O=C1CCC(=O)N1CCC(c1ccc(F)cc1)c1ccco1` (stereo not drawn), 4.27%. The result for `CC(Oc1ccccc1)C(=O)N1CCN(c2ccc(N3CCCCC3)nn2)CC1` (stereo not drawn) reads -28.5%. The result for `Cc1ccc(C)c(Cn2nnc3c(=O)[nH]c(C4CCCN(C(=O)CC(C)C)C4)nc32)c1` (stereo not drawn) reads -14.6%; that for `O=C(c1ccc(C(F)(F)F)cc1)C1CCCN(C(=O)CCc2ccncc2)C1` (stereo not drawn), -59.4%; that for `Cc1ccc(NC(=O)CCN2CC(C)OC(C)C2)cc1C.Cl` (stereo not drawn), 19.1%.

As to `F[B-](F)(F)F.OCC[NH+]=c1cc(-c2ccccc2)oc2ccc(Cl)cc12`, the “hERG current change (%, negative = inhibition) at 10uM” value is recorded as -71.3%. The result for `COCCN(CCOC)S(=O)(=O)c1ccc(NC(=O)c2cnccn2)cc1` reads 13.1%. The result for `Cn1c(=NC(=O)c2ccco2)sc2ccccc21` reads 11.6%; that for `N#Cc1ccc(N2CCN(c3ccc(F)cc3)CC2)cc1`, -16.9%. With `CCCCOCCCn1c(N)c(C(=O)OC(C)COC)c2nc3ccccc3nc21` (stereo not drawn) the figure was -9.66%; with `COc1cccc(CC2(CO)CCCN(Cc3ccc(OC)c(C)c3OC)C2)c1` (stereo not drawn), -77.6%.

With `O=C(c1cc(Br)ccc1OC(F)F)N1CCN2CCCC2C1` (stereo not drawn), the “hERG current change (%, negative = inhibition) at 10uM” value was found to be -4.15%. With `COc1ccc(N2CCN(C(=O)Cc3ncc(C(F)(F)F)cc3Cl)CC2)cc1` the figure was -51.9%. The result for `CO/N=C/c1ccc(N2CCN(C(=O)c3ccc(Cl)cc3Cl)CC2)c([N+](=O)[O-])c1` reads -53.1%; that for `O=C(c1ccc(-c2nc3ccccc3s2)o1)N1CCN(c2ccccc2O)CC1`, 11.6%. The result for `Cc1cccc(CC(=O)N2CCN=C2SCc2ccc([N+](=O)[O-])cc2)c1` reads -11.8%. Consider `O=C(c1ccc(Cl)nc1)N1CCN(C/C=C/c2ccccc2)CC1`, for which the “hERG current change (%, negative = inhibition) at 10uM” value is on record as -44.1%. As for `O=C(N/N=C/c1ccccn1)C1CC1`, the “hERG current change (%, negative = inhibition) at 10uM” value was -69.4%.

Take `CCOC(=O)c1ccc(N2C(=O)c3n[nH]c(C)c3C2c2ccco2)cc1` (stereo not drawn): the “hERG current change (%, negative = inhibition) at 10uM” value was -5.29%. As to `O=C(Cc1ccccc1)NCCSCc1ccc(Cl)cc1`, the “hERG current change (%, negative = inhibition) at 10uM” value stood at -9.5%. With `Cl.O=C(CN1C2=NCCN2c2ccccc21)c1ccco1` the figure was -20.7%. On to `CCOC(=O)C1CCCN(C(=O)Cn2cccc2C(=O)c2ccccc2)C1` (stereo not drawn), for which the “hERG current change (%, negative = inhibition) at 10uM” value was found to be -11.5%. With `COCC1CCCCN1C(=O)C1CCN(c2nc(-c3ccccc3)nc3c2CCC3)CC1` (stereo not drawn), the “hERG current change (%, negative = inhibition) at 10uM” value was -29.2%. In the case of `COc1ccc(CN(C)C(=O)c2ccccc2Sc2ccccc2C#N)c(OC)c1`, the “hERG current change (%, negative = inhibition) at 10uM” value was 0.887%. With `OCC1(Cc2ccccc2)CCN(Cc2cccc(F)c2F)CC1` the figure was -11.3%; with `C[N+]1(C)[C@@H]2CC[C@H]1CC(OC(=O)C(c1ccccc1)c1ccccc1)C2.[I-]` (stereo partly drawn), 18%; with `Cc1cc(N2CCC(C(=O)N3CCN(c4cccc(C)c4C)CC3)CC2)n2ncnc2n1`, -68.7%.

On to `Oc1ccc(N2CCN(c3ncnc4sc5c(c34)CCC5)CC2)cc1`, for which the “hERG current change (%, negative = inhibition) at 10uM” value is -7.35%. On to `COc1ccc(O)c(CN2CCCC(C(=O)c3ccccc3SC)C2)c1` (stereo not drawn), for which the “hERG current change (%, negative = inhibition) at 10uM” value is -30.9%.

`O=C(O)C(=O)O.O=C(c1cccnc1)N1CCN(Cc2ccccc2Br)CC1`: the “hERG current change (%, negative = inhibition) at 10uM” value is 4.7%. With `CCOc1ccccc1OCCCOc1ccc(C)cc1Br`, the “hERG current change (%, negative = inhibition) at 10uM” value is recorded as 7.97%. As for `COc1ccc2nc(N(Cc3ccccc3)C(=O)CCNC(C)=O)sc2c1`, the “hERG current change (%, negative = inhibition) at 10uM” value is reported as -8.54%.

Regarding `Cc1ccccc1CSc1nnnn1-c1ccc(C(N)=O)cc1`, the “hERG current change (%, negative = inhibition) at 10uM” value was determined as 14.7%. With `CCN(CC)S(=O)(=O)c1ccc(C(=O)NCc2nnc(SCC(=O)OC)n2C)cc1` the figure was -1.87%; with `CCOC(=O)N1CCN(CC(=O)Nc2ccc(F)c(F)c2)CC1`, -62.4%. With `CCc1cccc(NC(=O)C2CCCN2S(=O)(=O)c2cccc3cccnc23)c1` (stereo not drawn) the figure was -10.4%; with `CCCC(=O)N1CCCC(C(=O)c2ccc(OC)c(OC)c2)C1` (stereo not drawn), 12.7%; with `CCOc1cccc(=O)c2c(C)n(Cc3ccco3)c(C)c12`, -11.5%. The result for `COc1ccc(C)cc1NC(=O)c1ccc2c(SCC(=O)O)c3c(nc2c1)CCCC3` reads 10.9%; that for `CCOC(NC(=O)c1ccccc1)C(NC(=O)c1ccccc1)OCC` (stereo not drawn), -0.069%.

Turning to `CCOc1ccccc1CN1CCN(Cc2cn(C)nc2-c2ccccc2)CC1CCO` (stereo not drawn), the “hERG current change (%, negative = inhibition) at 10uM” value was -65.6%. On to `Cc1cccc(C)c1-n1c(C)nn(CC#N)c1=O`, for which the “hERG current change (%, negative = inhibition) at 10uM” value is 19.1%. Turning to `COCCN(C(=O)c1ccco1)c1nc(-c2ccccc2)cs1`, the “hERG current change (%, negative = inhibition) at 10uM” value came to 4.36%. On to `O=C(COc1ccc(Cl)cc1Cl)N/N=C1\CCCc2ccccc21`, for which the “hERG current change (%, negative = inhibition) at 10uM” value is given as 2.52%.

Regarding `Cl.c1ccc(CCn2nnnc2C(c2cccs2)N2CCN(Cc3ccc4c(c3)OCO4)CC2)cc1` (stereo not drawn), the “hERG current change (%, negative = inhibition) at 10uM” value is recorded as -24.1%. The result for `CCn1c(C)nnc1SCC(=O)Nc1ccc(Cl)cc1` reads 10.3%; that for `COc1ccc(C[C@H]2CN3C(=NC[C@@H]3Cc3ccccc3)N2CCNC(=O)c2ccc(C)c(Br)c2)cc1`, -74%. As to `COc1ccc(S(=O)(=O)Cc2ccc(C(=O)N3CCN(Cc4ccccc4)CC3)o2)cc1`, the “hERG current change (%, negative = inhibition) at 10uM” value is -33.1%. For `CC(=O)c1ccc(N2CCN(C(=O)c3ccc4ccccc4n3)CC2)cc1`, the “hERG current change (%, negative = inhibition) at 10uM” value was -43.1%. The result for `CN(C)S(=O)(=O)c1ccc(N2CCCC2)c(C(=O)Nc2ccc(F)cc2F)c1` reads -33.2%; that for `Cc1ccc(-n2cc(CNCC3CC(=O)N(C4CC4)C3)c(-c3cccc(C)c3)n2)cc1` (stereo not drawn), -71.9%; that for `Cc1ccc(S(=O)(=O)N2CCN(CC(=O)N/N=C\c3ccccn3)CC2)cc1`, -36.3%. With `O=C1[C@@H]2[C@H](C(=O)N1n1cnnc1)[C@H]1C=C[C@@H]2C1` the figure was 11.5%; with `COc1ccccc1C(=O)NNC(=O)C1CC=CCC1` (stereo not drawn), 18.7%; with `CCCCc1ccc(N/C(N)=N/c2nc(C)cc(C)n2)cc1`, -70.1%.

On to `Cc1ccc2ccc3cccc4ccc1c2c34`, for which the “hERG current change (%, negative = inhibition) at 10uM” value was 14%. With `Cc1nc(SCC(=O)O)c(C#N)c2c1CCCC2`, the “hERG current change (%, negative = inhibition) at 10uM” value is recorded as -10.9%. The result for `CCCn1nc(C(=O)NNC(=O)CCOc2ccccc2OCC)c2ccccc2c1=O` reads -21.8%; that for `Cc1nn(C(=O)c2ccco2)c(C)c1CN1C(=O)c2ccccc2C1=O`, -12.2%; that for `CCc1cc2c(NCCC(=O)O)ncnc2s1`, 4.76%. As to `Cc1sc(NC(=O)c2ccco2)c(C(c2cccnc2)N2CCN(CCO)CC2)c1C` (stereo not drawn), the “hERG current change (%, negative = inhibition) at 10uM” value is -20.9%.
